# Like-named read-outs stand apart in the source and are kept apart here.
# Tests used:
# Design in all cases: species or system human, MV4-11 + K-562 + COLO205 + SK-N-BE2 + OVCAR-8
# CDK16 = conditions: read-out: apparent Kd, n = 1
# MAPK10 = conditions: read-out: apparent Kd, n = 1
# MAPK9 = conditions: read-out: apparent Kd, compound concentrations: 100 nM and 1000 nM (sheet 'Samples'), n = 1
# RPS6KA4 = conditions: read-out: apparent Kd, n = 1
# STK4 = conditions: read-out: apparent Kd, n = 1
# ATM = conditions: read-out: apparent Kd, compound concentrations: 100 nM and 1000 nM (sheet 'Samples'), n = 1
# PRKACA = conditions: read-out: apparent Kd, n = 1
# MARK3 = conditions: read-out: apparent Kd, n = 1
# PRKACB = conditions: read-out: apparent Kd, n = 1
# CAMKK2 = conditions: read-out: apparent Kd; compound concentrations: 100 nM and 1000 nM (sheet 'Samples'), CATDS: 1.7349658835090001E-2; n = 1
# PIP4K2C = conditions: read-out: apparent Kd; compound concentrations: 100 nM and 1000 nM (sheet 'Samples'), CATDS: 1.6714878320236801E-2; n = 1
# AURKA = conditions: read-out: apparent Kd; compound concentrations: 100 nM and 1000 nM (sheet 'Samples'), CATDS: 0.14578513534179899; n = 1
# CSNK1D = conditions: read-out: apparent Kd; compound concentrations:100 nM and 1000 nM (sheet 'Samples'); n = 1
# [1] = compound concentrations:100 nM and 1000 nM (sheet 'Samples')
smiles,measurement,setting,value
CN[C@H](C#Cc1c(F)ccc2c1/C(=C/c1[nH]ccc1OC)C(=O)N2)CO.Cl [RO0283049-001],potency estimated from few doses,"CDK16; compound concentrations: 100 nM and 1000 nM (sheet 'Samples'), CATDS: 4.8469274935302599E-2",167 nM
same,potency estimated from few doses,"MAPK10; compound concentrations: 100 nM and 1000 nM (sheet 'Samples'), CATDS: 2.5716910898498702E-2",751 nM
same,potency estimated from few doses,MAPK9; CATDS: 5.4093082413128303E-2,135 nM
same,potency estimated from few doses,"RPS6KA4; compound concentrations: 100 nM and 1000 nM (sheet 'Samples'), CATDS: 3.14855312856318E-2",432 nM
same,potency estimated from few doses,"STK4; compound concentrations: 100 nM and 1000 nM (sheet 'Samples'), CATDS: 2.6680938989094499E-2",674 nM
COc1cc[nH]c1/C=C1\C(=O)Nc2ccc([N+](=O)[O-])c(N3CC[C@@H](O)C3)c21 [RO0504985-000],potency estimated from few doses,"CDK16; compound concentrations: 100 nM and 1000 nM (sheet 'Samples'), CATDS: 3.96360486889639E-2",697 nM
same,potency estimated from few doses,"MAPK10; compound concentrations: 100 nM and 1000 nM (sheet 'Samples'), CATDS: 3.16649097319332E-2",1540 nM
same,potency estimated from few doses,MAPK9; CATDS: 2.9417077034867501E-2,2110 nM
CC(C)(CO)CNC(=O)c1ccc2c(c1)/C(=N/Nc1ccc(S(N)(=O)=O)cc1)C(=O)N2 [GW301784X],potency estimated from few doses,CDK16; [1],53 nM
NS(=O)(=O)c1cccc(-c2ccc3c(NC(=O)C4CC4)n[nH]c3c2)c1 [SB-741905],potency estimated from few doses,ATM; CATDS: 0.31609765928995098,205 nM
CCn1c(-c2nonc2N)nc2cncc(C(=O)N3CC[C@H](N)C3)c21.Cl [SB-772077-B],potency estimated from few doses,PRKACA; [1],790 nM
same,potency estimated from few doses,RPS6KA4; [1],82.6 nM
CNc1nccc(-c2ccc3c(N)n[nH]c3c2)n1 [GSK2206003A],potency estimated from few doses,"MARK3; compound concentrations: 100 nM and 1000 nM (sheet 'Samples'), CATDS: 5.1673366030294897E-2",1410 nM
CC(C)N1CC(=O)N(C)c2cnc(Nc3cccc(S(=O)(=O)CCN4CCOCC4)c3)nc21 [BI00009348],potency estimated from few doses,ATM; CATDS: 0.21813144295739101,112 nM
Cl.Cl.NC[C@H](CC1CCCCC1)NC(=O)c1ccc(-c2ccnc3[nH]ccc23)s1.NC[C@H](CC1CCCCC1)NC(=O)c1ccc(-c2ccnc3[nH]ccc23)s1 [GSK1581428A],potency estimated from few doses,PRKACA; [1],31 nM
same,potency estimated from few doses,PRKACB; [1],49.7 nM
Cl.Cl.NCC(NC(=O)c1cc(-c2ccnc3[nH]ccc23)cs1)c1ccccc1.NCC(NC(=O)c1cc(-c2ccnc3[nH]ccc23)cs1)c1ccccc1 (centres unmarked) [GSK1229959A],potency estimated from few doses,CAMKK2,1720 nM
same,potency estimated from few doses,"CDK16; compound concentrations: 100 nM and 1000 nM (sheet 'Samples'), CATDS: 1.6665892971292499E-2",2280 nM
same,potency estimated from few doses,PIP4K2C,2230 nM
same,potency estimated from few doses,"PRKACA; compound concentrations: 100 nM and 1000 nM (sheet 'Samples'), CATDS: 5.4700328593155198E-2",27.5 nM
same,potency estimated from few doses,"PRKACB; compound concentrations: 100 nM and 1000 nM (sheet 'Samples'), CATDS: 4.1114005800974601E-2",56 nM
NS(=O)(=O)c1ccc(NC=C2C(=O)Nc3ccc4ncsc4c32)cc1 [GW589933X],potency estimated from few doses,"CDK16; compound concentrations: 100 nM and 1000 nM (sheet 'Samples'), CATDS: 3.8979394521984997E-2",193 nM
same,potency estimated from few doses,"RPS6KA4; compound concentrations: 100 nM and 1000 nM (sheet 'Samples'), CATDS: 2.5851222500782998E-2",479 nM
same,potency estimated from few doses,"STK4; compound concentrations: 100 nM and 1000 nM (sheet 'Samples'), CATDS: 3.75205363662858E-2",208 nM
COc1cccc(C2=C(c3c(C)n(C)c4ccccc34)C(=O)NC2=O)c1 [RO3300167-000],potency estimated from few doses,AURKA,490 nM
same,potency estimated from few doses,"STK4; compound concentrations: 100 nM and 1000 nM (sheet 'Samples'), CATDS: 0.12261986260266899",646 nM
NS(=O)(=O)c1ccc(N/C=C2\C(=O)Nc3ccc4ncsc4c32)cc1 [GW297361X],potency estimated from few doses,"CDK16; compound concentrations: 100 nM and 1000 nM (sheet 'Samples'), CATDS: 4.8575287587601497E-2",557 nM
same,potency estimated from few doses,"RPS6KA4; compound concentrations: 100 nM and 1000 nM (sheet 'Samples'), CATDS: 3.5375158245813998E-2",1150 nM
same,potency estimated from few doses,"STK4; compound concentrations: 100 nM and 1000 nM (sheet 'Samples'), CATDS: 4.6410579301478898E-2",611 nM
Cc1occc1-c1nc(N)c(OC[C@@H](N)Cc2c[nH]c3ccccc23)cc1-c1cc2c(C)n[nH]c2cn1 [GSK1660450B],potency estimated from few doses,CSNK1D,452 nM
same,potency estimated from few doses,MARK3; [1],1250 nM
same,potency estimated from few doses,PRKACA; [1],8.55 nM
same,potency estimated from few doses,PRKACB; [1],18.6 nM
same,potency estimated from few doses,STK4; [1],105 nM
Cc1cccc(-c2cc(-c3c[nH]nc3-c3ccccn3)ccn2)c1 [GW679395X],potency estimated from few doses,MAPK10; [1],1730 nM
